# Source: PubChem BioAssay (EPA / NIEHS)
# Calls of active or inactive are those of the source. Rule for the calls: active = hit-call score of the fitted dose curve at least 0.9, where 1 is the maximum; inactive = score below 0.9.
# What was measured:
# Conditions in all cases: mRNA level, 48 h; actives raise or lower the signal
# [1] = read-out: Insulin Like Growth Factor 1 (IGF1), IGF1 (gene 3479); assay: LTEA_HepaRG_IGF1: Life Technologies and Expression Analysis (LTEA) Assay for Insulin Like Growth Factor 1 (IGF1) using HepaRG (AID 2283506)
# How it was run: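 Expression measured by TaqMan qRT-PCR on a Fluidigm array, with three housekeeping genes for normalisation, after 48 h treatment of HepaRG cells. Top concentration 100 uM with half-log steps, 0.5% DMSO vehicle, bidirectional fit.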
# [2] = read-out: Intercellular Adhesion Molecule 1 (ICAM1), ICAM1 (gene 3383); assay: LTEA_HepaRG_ICAM1: Life Technologies and Expression Analysis (LTEA) Assay for Intercellular Adhesion Molecule 1 (ICAM1) using HepaRG (AID 2283507)
# How it was run: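 Readout is qRT-PCR mRNA level, normalized to three housekeeping genes and fitted bidirectionally against 0.5% DMSO vehicle. Human HepaRG cultures received compound for 48 h, top concentration 100 uM with half-log dilutions.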
# [3] = read-out: Insulin-like growth factor-binding protein 1 (IGFBP1), IGFBP1 (gene 3484); assay: LTEA_HepaRG_IGFBP1: Life Technologies and Expression Analysis (LTEA) Assay for Insulin-like growth factor-binding protein 1 (IGFBP1) using HepaRG (AID 2283508)
# How it was run: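 Thawed HepaRG cells are plated for 48 h, switched to serum-free induction medium, then dosed in duplicate for another 48 h (100 uM top, half-log steps). Lysates in RLT go to qRT-PCR, and gain or loss of signal is fitted relative to vehicle.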
# [4] = read-out: Potassium channel subfamily K member 1 (KCNK1), KCNK1 (gene 3775); assay: LTEA_HepaRG_KCNK1: Life Technologies and Expression Analysis (LTEA) Assay for Potassium channel subfamily K member 1 (KCNK1) using HepaRG (AID 2283511)
# How it was run: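 Human HepaRG cultures receive test chemicals for 48 h in 0.5% DMSO, top concentration 100 uM with half-log dilutions. Induction or suppression of KCNK1 mRNA relative to DMSO is derived by bidirectional fitting of qRT-PCR data.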
# [5] = read-out: Keratin 19 (KRT19), KRT19 (gene 3880); assay: LTEA_HepaRG_KRT19: Life Technologies and Expression Analysis (LTEA) Assay for Keratin 19 (KRT19) using HepaRG (AID 2283512)
# How it was run: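 KRT19 transcript levels, measured by Fluidigm qRT-PCR against three housekeeping genes, are fitted for gain or loss of signal relative to DMSO. Human HepaRG cells receive test chemicals (top 100 uM, half-log steps, 0.5% DMSO) for 48 hours.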
# [6] = read-out: JUN Transcription Factor, JUN (gene 3725); assay: LTEA_HepaRG_JUN: Life Technologies and Expression Analysis (LTEA) Assay for JUN Transcription Factor using HepaRG (AID 2283513)
# How it was run: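 mRNA measured by TaqMan qRT-PCR after 48 h chemical exposure of HepaRG cultures; normalization to three housekeeping genes. Duplicate eight-point half-log curves from 100 uM in 0.5% DMSO; gain or loss fitted against DMSO baseline.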
# [7] = read-out: Lipase C (LIPC), LIPC (gene 3990); assay: LTEA_HepaRG_LIPC: Life Technologies and Expression Analysis (LTEA) Assay for Lipase C (LIPC) using HepaRG (AID 2283514)
# How it was run: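 In this multiplexed gene-expression screen, human HepaRG cultures received test chemicals for 48 h across eight concentrations with 100 uM highest, in duplicate. Values reflect LIPC mRNA induction or suppression versus DMSO vehicle, from normalized qRT-PCR.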
# [8] = read-out: Lipoprotein lipase (LPL), LPL (gene 4023); assay: LTEA_HepaRG_LPL: Life Technologies and Expression Analysis (LTEA) Assay for Lipoprotein lipase (LPL) using HepaRG (AID 2283515)
# How it was run: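 Concentration-response testing used half-log steps from 100 uM in 0.5% DMSO on human HepaRG cells, 48 h, duplicate wells. Phenobarbital 1 mM served as induction control; LPL mRNA was normalized to ACTB, GAPDH, POLR2A.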
# [9] = read-out: MicroRNA 122 (MIR122), gene 406906; assay: LTEA_HepaRG_MIR122: Life Technologies and Expression Analysis (LTEA) Assay for MicroRNA 122 (MIR122) using HepaRG (AID 2283516); note: the transcript read is the microRNA miR-122
# How it was run: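 Expression measured by microfluidic qRT-PCR with three housekeeping genes for normalisation, after 48 h treatment of HepaRG cultures. Eight concentrations (top 100 uM, half-log steps, 0.5% DMSO vehicle) in duplicate; gain or loss fitted relative to vehicle.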
# [10] = read-out: matrix metalloproteinase-10 (MMP10), MMP10 (gene 4319); assay: LTEA_HepaRG_MMP10: Life Technologies and Expression Analysis (LTEA) Assay for matrix metalloproteinase-10 (MMP10) using HepaRG (AID 2283517)
# How it was run: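 In differentiated HepaRG cultures kept in 0.5% DMSO, test chemicals act for 48 h over an eight-point range with a top dose of 100 uM. Expression is then quantified by TaqMan RT-PCR against ACTB, GAPDH and POLR2A.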
# MYC, MYC (gene 4609) = assay: LTEA_HepaRG_MYC: Life Technologies and Expression Analysis (LTEA) Assay for MYC using HepaRG (AID 2283518)
# How it was run: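 HepaRG, ~100,000 cells/well, collagen I; 48 h plating; serum-free induction medium; 48 h dosing, duplicate, 100 uM top, half-log, 0.5% DMSO; total RNA → qRT-PCR MYC; gain/loss fit vs DMSO.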
# [11] = read-out: Paternally Expressed 10 (PEG10), PEG10 (gene 23089); assay: LTEA_HepaRG_PEG10: Life Technologies and Expression Analysis (LTEA) Assay for Paternally Expressed 10 (PEG10) using HepaRG (AID 2283520);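 for AC50: PEG10 transcript by qRT-PCR normalised to ACTB GAPDH and POLR2A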
# How it was run: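 PEG10 transcript measured by Fluidigm qRT-PCR, normalized to three housekeeping genes, in HepaRG cells treated 48 h (highest 100 uM, half-log steps, 0.5% DMSO vehicle). Cells plated 48 h before switching to serum-free induction medium.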
# [12] = read-out: Nuclear factor NF-kappa-B p105 subunit (Homo sapiens) (UniProt P19838); assay: LTEA_HepaRG_NFKB1: Life Technologies and Expression Analysis (LTEA) Assay for Nuclear Factor Kappa B Subunit 1 (NFKB1) using HepaRG (AID 2283521);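 note: TaqMan qRT-PCR transcript normalised to ACTB GAPDH and POLR2A housekeeping genes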
# How it was run: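 Differentiated human HepaRG cells in serum-free induction medium with 0.5% DMSO were exposed for 48 h to eight half-log concentrations, top 100 uM, in duplicate. NFKB1 mRNA measured by Fluidigm TaqMan qRT-PCR, normalised to ACTB, GAPDH and POLR2A; bidirectional fit versus DMSO.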
# [13] = read-out: Protein phosphatase 2A (PPP2R4), PTPA (gene 5524); assay: LTEA_HepaRG_PPP2R4: Life Technologies and Expression Analysis (LTEA) Assay for Protein phosphatase 2A (PPP2R4) using HepaRG (AID 2283522)
# How it was run: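 Expression was quantified by Fluidigm qRT-PCR normalised to three housekeeping genes after 48 h treatment. Human HepaRG cells received an 8-point series from 100 µM downward by half-logs, in duplicate with 0.5% DMSO vehicle and 1 mM phenobarbital as induction control.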
# [14] = read-out: Phosphatase and tensin (PTEN), PTEN (gene 5728); assay: LTEA_HepaRG_PTEN: Life Technologies and Expression Analysis (LTEA) Assay for Phosphatase and tensin (PTEN) using HepaRG (AID 2283523)
# How it was run: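 Expression of PTEN is quantified in the human liver line HepaRG following two days of dosing (top concentration 100 uM, half-log dilutions, 0.5% DMSO). Values derive from bidirectional curve fitting relative to DMSO controls.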
# [15] = read-out: solute carrier (SLC22A1), SLC22A1 (gene 6580); assay: LTEA_HepaRG_SLC22A1: Life Technologies and Expression Analysis (LTEA) Assay for solute carrier (SLC22A1) using HepaRG (AID 2283524);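 for AC50: TaqMan qRT-PCR normalized to ACTB GAPDH and POLR2A housekeeping genes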
# How it was run: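 Transcript induction or suppression of SLC22A1 in human HepaRG cultures is scored after 48 h chemical treatment, with DMSO (0.5%) as baseline for bidirectional fitting. Concentrations span eight half-log points topping at 100 uM.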
# [16] = read-out: Interleukin 6 Receptor (IL6R), IL6R (gene 3570); assay: LTEA_HepaRG_IL6R: Life Technologies and Expression Analysis (LTEA) Assay for Interleukin 6 Receptor (IL6R) using HepaRG (AID 2283510)
# How it was run: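 IL6R transcript level by qRT-PCR after 48 h chemical exposure (8-point, half-log, max 100 uM, 0.5% DMSO vehicle) of HepaRG cells in serum-free induction medium. Normalized to three housekeeping genes; curves fitted in both directions relative to DMSO.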
# [17] = read-out: matrix metalloproteinase-3 (MMP3), MMP3 (gene 4314); assay: LTEA_HepaRG_MMP3: Life Technologies and Expression Analysis (LTEA) Assay for matrix metalloproteinase-3 (MMP3) using HepaRG (AID 2283519)
# How it was run: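 Human liver HepaRG cultures received chemicals (top concentration 100 uM, 0.5% DMSO) for 48 h in duplicate. MMP3 mRNA induction or loss was then assessed via TaqMan qRT-PCR with housekeeping-gene normalisation.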
# [18] = read-out: Interleukin 6 (IL6), IL6 (gene 3569); assay: LTEA_HepaRG_IL6: Life Technologies and Expression Analysis (LTEA) Assay for Interleukin 6 (IL6) using HepaRG (AID 2283509)
# How it was run: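 Changes in IL6 mRNA, up or down relative to 0.5% DMSO controls, were derived from concentration-response curves in human HepaRG cells treated for 48 h at up to 100 uM, with ACTB, GAPDH and POLR2A as normalizers.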
# Nuclear factor NF-kappa-B p105 subunit (Homo sapiens), sequence (P19838 whole entry, looked up): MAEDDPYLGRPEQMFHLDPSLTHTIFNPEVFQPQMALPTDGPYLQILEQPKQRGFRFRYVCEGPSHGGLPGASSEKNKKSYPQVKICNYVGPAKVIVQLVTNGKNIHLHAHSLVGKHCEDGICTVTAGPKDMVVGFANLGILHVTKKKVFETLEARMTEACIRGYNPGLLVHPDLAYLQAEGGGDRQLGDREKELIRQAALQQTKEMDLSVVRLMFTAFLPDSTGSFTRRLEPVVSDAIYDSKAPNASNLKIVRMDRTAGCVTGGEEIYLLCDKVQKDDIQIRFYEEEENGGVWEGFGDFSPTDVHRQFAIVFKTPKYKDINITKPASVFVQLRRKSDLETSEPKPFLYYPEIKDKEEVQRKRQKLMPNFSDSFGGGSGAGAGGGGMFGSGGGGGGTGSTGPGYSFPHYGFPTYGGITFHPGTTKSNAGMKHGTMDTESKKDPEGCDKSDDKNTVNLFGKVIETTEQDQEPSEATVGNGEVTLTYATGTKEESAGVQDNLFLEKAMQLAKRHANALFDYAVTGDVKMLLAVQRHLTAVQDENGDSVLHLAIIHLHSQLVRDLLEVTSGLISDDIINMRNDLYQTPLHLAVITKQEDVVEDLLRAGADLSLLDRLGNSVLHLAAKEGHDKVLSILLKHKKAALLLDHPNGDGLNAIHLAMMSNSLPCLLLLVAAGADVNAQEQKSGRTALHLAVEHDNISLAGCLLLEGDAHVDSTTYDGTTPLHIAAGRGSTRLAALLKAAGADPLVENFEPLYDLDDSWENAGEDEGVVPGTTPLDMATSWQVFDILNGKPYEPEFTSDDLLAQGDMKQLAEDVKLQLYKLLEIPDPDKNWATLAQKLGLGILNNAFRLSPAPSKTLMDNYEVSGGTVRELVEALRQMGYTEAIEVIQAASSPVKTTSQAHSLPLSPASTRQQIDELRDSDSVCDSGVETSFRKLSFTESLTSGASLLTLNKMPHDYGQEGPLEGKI
structure (smiles),measurement,setting,value
CCOCCOCCOCCO,outcome,[1],inactive
same,outcome,[2],inactive
same,outcome,[3],inactive
same,outcome,[4],inactive
same,outcome,[5],inactive
same,outcome,[6],inactive
same,outcome,[7],inactive
same,outcome,[8],inactive
same,outcome,[9],inactive
same,outcome,[10],inactive
same,outcome,"MYC, MYC (gene 4609)",inactive
same,outcome,[11],inactive
same,outcome,[12],inactive
same,outcome,[13],inactive
same,outcome,[14],inactive
same,outcome,[15],inactive
COc1ccc(/C=C/S(=O)(=O)NC(=O)c2ccc(C)cc2Cl)cc1,outcome,[1],inactive
same,outcome,[2],inactive
same,outcome,[3],inactive
same,outcome,[16],inactive
same,outcome,[4],inactive
same,outcome,[5],inactive
same,outcome,[6],inactive
same,outcome,[7],inactive
same,outcome,[9],inactive
same,outcome,[10],inactive
same,outcome,"MYC, MYC (gene 4609)",inactive
same,outcome,[17],inactive
same,AC50,[11],75.3 µM (active)
same,outcome,[12],inactive
same,AC50,[13],0.11 µM (active)
same,outcome,[14],inactive
same,outcome,[15],inactive
Nc1nc2ncc(CNc3ccc(C(=O)N[C@@H](CCC(=O)O)C(=O)O)cc3)nc2c(=O)[nH]1,outcome,[1],inactive
same,outcome,[2],inactive
same,outcome,[3],inactive
same,outcome,[18],inactive
same,outcome,[4],inactive
same,outcome,[5],inactive
same,outcome,[6],inactive
same,outcome,[7],inactive
same,outcome,[8],inactive
same,outcome,[9],inactive
same,outcome,[10],inactive
same,outcome,"MYC, MYC (gene 4609)",inactive
same,outcome,[11],inactive
same,outcome,[12],inactive
same,outcome,[13],inactive
same,outcome,[14],inactive
same,outcome,[15],inactive
CC(C)=CCCC(C)CCO (stereo unspecified),outcome,[1],inactive
same,outcome,[2],inactive
same,outcome,[3],inactive
same,outcome,[16],inactive
same,outcome,[4],inactive
same,outcome,[5],inactive
same,outcome,[6],inactive
same,outcome,[7],inactive
same,outcome,[9],inactive
same,outcome,[10],inactive
same,outcome,"MYC, MYC (gene 4609)",inactive
same,outcome,[17],inactive
same,outcome,[11],inactive
same,outcome,[12],inactive
same,outcome,[13],inactive
same,outcome,[14],inactive
same,outcome,[15],inactive
CCN(C(=O)c1cc(C)cc(OC[C@H](C)Nc2ccncc2)c1)C(C)C,AC50,[1],33.8 µM (active)
same,outcome,[2],inactive
same,outcome,[3],inactive
same,AC50,[18],33.8 µM (active)
same,outcome,[4],inactive
same,AC50,[5],19.3 µM (active)
same,outcome,[6],inactive
same,AC50,[7],33.8 µM (active)
same,AC50,[8],33.8 µM (active)
same,AC50,[9],33.8 µM (active)
same,AC50,[10],33.8 µM (active)
same,outcome,"MYC, MYC (gene 4609)",inactive
same,outcome,[11],inactive
same,outcome,[12],inactive
same,outcome,[13],inactive
same,outcome,[14],inactive
same,AC50,[15],33.8 µM (active)
Cn1c(=O)c2c(ncn2C)n(C)c1=O,outcome,[1],inactive
same,outcome,[2],inactive
same,outcome,[3],inactive
same,outcome,[18],inactive
same,outcome,[4],inactive
same,outcome,[5],inactive
same,outcome,[6],inactive
same,outcome,[7],inactive
same,outcome,[9],inactive
same,outcome,[10],inactive
same,outcome,"MYC, MYC (gene 4609)",inactive
same,outcome,[17],inactive
same,outcome,[11],inactive
same,outcome,[13],inactive
same,outcome,[14],inactive
same,outcome,[15],inactive
Nc1cccc(N)c1,outcome,[1],inactive
same,outcome,[2],inactive
same,outcome,[3],inactive
same,outcome,[18],inactive
same,outcome,[4],inactive
same,outcome,[5],inactive
same,outcome,[6],inactive
same,outcome,[7],inactive
same,outcome,[9],inactive
same,outcome,[10],inactive
same,outcome,"MYC, MYC (gene 4609)",inactive
same,outcome,[11],inactive
same,outcome,[12],inactive
same,outcome,[13],inactive
same,outcome,[14],inactive
same,outcome,[15],inactive
